Each structure is given as a SMILES string. Records with an inconclusive call do not appear. Where a call stands in place of a potency, no number is given. Calls of active or inactive are those of the source. Calls come from the whole dose curve; as a rule, active = well fitted activation curve with a large enough effect in the repeat runs; inconclusive = weak or mixed curves, or effect the other way; inactive = no such curve, though single readings can be large or run the other way.
Potency is the fitted concentration of half-maximal effect.

This test is described as follows: qHTS assay to identify small molecule agonists of the retinoic acid receptor (RAR) signaling pathway (AID 1159553). Particulars: C3RL4 RARE luciferase reporter, agonist, 6 h; series mostly up to 73.3 µM. The source says:
National Center for Advancing Translational Sciences [NCATS] NIH Chemical Genomics Center [NCGC] U.S. Environmental Protection Agency [EPA] National Institutes of Environmental Health Sciences [NIEHS] National Toxicology Program [NTP] Assay overview: All-trans Retinoic acid (atRA) is the potent natural metabolite of retinol and plays an important role in normal embryonic development and maintenance of cellular phenotype in adult animals. atRA is the activating ligand for the retinoic acid receptors (RARs) which form heterodimers with retinoid X receptors (RXRs) on the retinoic acid response element (RARE). Through activation of the RAR/RXRs nuclear receptors, atRA regulates the transcription of a large number of protein-coding genes and regulatory RNAs. Intracellular levels of atRA are controlled by the retinol signaling pathway (RSP) that regulates the biosynthesis and catabolism of atRA to maintain physiological levels. Chemicals that interfere with the RSP can cause abnormal intracellular levels of atRA and therefore are potential developmental toxicants. To assess compounds for the potential adverse effect on embryonic development through interfering with retinol signaling, a cell-based RARE luciferase reporter gene assay was used. C3RL4 cell line (OARSA/CFSAN/FDA, Laurel, MD) was used to screen Tox21 10K compound library for identifying activators of the RSP.
Assay Protocol Summary: C3RL4 cells were seeded at 1,000/well in 5 uL of assay medium into white solid 1,536-well tissue culture plates (Greiner Bio-One North America Inc. Monroe, NC) using a Multidrop Combi (Thermo Scientific, Waltham, MA) dispenser. After incubation at 37 C and 5% CO2 for an overnight, 23 nL of compounds dissolved in DMSO, positive control or DMSO only were transferred by a Pintool station (Kalypsys, San Diego, CA). After 6 hr incubation at 37 C and 5% CO2, 5 uL of Amplite Luciferase reagent (AAT Bioquest Inc. Sunnyvale, CA) was added to each assay plate using a Flying Reagent Dispenser (FRD) (Aurora Discovery, San Diego, CA). Luminescence was quantified on a ViewLux plate reader (PerkinElmer, Waltham, MA) after 30 min incubation at room temperature.
For the compound `C#CCC1=C(C)C(OC(=O)C2C(C=C(C)C)C2(C)C)CC1=O` (stereo not given), the Potency entry was “inactive”.

`c1ccc2nc(N3CCNCC3)ccc2c1`: the Potency entry is “inactive”.

For `ClCBr`, the Potency entry is “inactive”.

Regarding `CC(Cl)CCl` (stereo not given), the Potency entry was “inactive”.

As to `S=C=Nc1ccccc1`, the Potency was 70.8 µM (active).

As to `CC(C)N(C(=O)SC/C(Cl)=C/Cl)C(C)C`, the Potency entry was “inactive”.

As for `C[N+]1(C)[C@@H]2CC[C@H]1CC(OC(=O)C(CO)c1ccccc1)C2` (stereo not given in full), the Potency result is “inactive”.

As for `CC(Cc1ccc(O)cc1)NCC(O)c1cc(O)cc(O)c1` (stereo not given), the Potency entry was “inactive”.

Turning to `ClSC(Cl)(Cl)Cl`, the Potency result was “inactive”.

On to `Nc1ccc(N=Nc2ccccc2)cc1`, for which the Potency was 0.386 µM (active).

With `C[C@]12CC[C@H]3[C@@H](CCC4=CC(=O)CC[C@@H]43)[C@@H]1CC[C@@H]2OC(=O)CCc1ccco1`, the Potency result was “inactive”.

Regarding `O=P(Cl)(Cl)Cl`, the Potency result was “inactive”.

With `CO/N=C(\C(=O)OC)c1ccccc1CO/N=C(\C)c1cccc(C(F)(F)F)c1`, the Potency entry was “inactive”.

Turning to `N#Cc1c2ccccc2cc2ccccc12`, the Potency entry was “inactive”.

For the compound `Cc1c([N+](=O)[O-])cc2c(c1[N+](=O)[O-])C(C)(C)CC2(C)C`, the Potency result is “inactive”.

In the case of `Cc1cc2c3c(c1)C(c1ccccc1)=N[C@@H](NC(=O)c1ccncc1)C(=O)N3CC2`, the Potency result is “inactive”.

In the case of `CCCCON=O`, the Potency entry is “inactive”.

Consider `CN1C2CCC(C)(C)C1CC(OC(=O)C(O)(c1cccs1)c1cccs1)C2` (stereo not given), for which the Potency entry is “inactive”.

As for `CCCCCCC[CH2][Sn]([Cl])([Cl])[CH2]CCCCCCC`, the Potency result was “inactive”.

Turning to `CCC[CH2][Sn]([CH2]CCC)([CH2]CCC)[CH2]CCC`, the Potency entry is “inactive”.

Take `COCCC#N`: the Potency entry is “inactive”.

On to `CSC(=O)c1c(C(F)F)nc(C(F)(F)F)c(C(=O)SC)c1CC(C)C`, for which the Potency entry is “inactive”.

On to `CC1(C)[C@H](/C=C2\CCSC2=O)[C@@H]1C(=O)OCc1coc(Cc2ccccc2)c1`, for which the Potency result was “inactive”.

Regarding `NC(=O)C(Cl)Cl`, the Potency entry is “inactive”.

`CC(Cc1ccc2c(c1)OCO2)NO` (stereo not given): the Potency result was “inactive”.

Turning to `Nc1nc(N)c(N)c(N)n1`, the Potency entry is “inactive”.

With `COP(=O)(OC)Oc1ccc([N+](=O)[O-])cc1`, the Potency entry is “inactive”.

As for `CCCCC(CC)COC(=O)OOC(C)(C)C` (stereo not given), the Potency result is “inactive”.

As for `[O]=[Cr][O][Cr]=[O]`, the Potency result is “inactive”.

Turning to `ClC(Cl)C(Cl)(Cl)Cl`, the Potency entry is “inactive”.

Consider `CCCCCON=O`, for which the Potency entry was “inactive”.

`COP(=S)(OC)Oc1nc(Cl)c(Cl)cc1Cl`: the Potency entry was “inactive”.

On to `ClC1(Cl)C2(Cl)C3(Cl)C4(Cl)C(Cl)(Cl)C5(Cl)C3(Cl)C1(Cl)C5(Cl)C24Cl` (stereo not given), for which the Potency result is “inactive”.

As for `O=C1C[C@@H]2OCC=C3CN4CC[C@]56c7ccccc7N1[C@H]5[C@H]2[C@H]3C[C@H]46`, the Potency entry was “inactive”.

As to `Cc1cc(C2CC2)nc(Nc2ccccc2)n1`, the Potency was 19.3 µM (active).

Regarding `O=c1[nH]c(Cl)c(Cl)cc1Cl`, the Potency result is “inactive”.

Turning to `Oc1cccc(Cl)c1Cl`, the Potency entry was “inactive”.

`c1ccc2c(c1)cc1ccc3cccc4ccc2c1c34`: the Potency is 11.1 µM (active).

As for `C[C@@H]1CC2=CC(=O)CC[C@@H]2[C@H]2CC[C@@]3(C)[C@@H](CC[C@]3(C)O)[C@@H]21`, the Potency result was “inactive”.

Take `CN1C(=O)[C@@H](NC(=O)c2cc3ccccc3[nH]2)N=C(c2ccccc2)c2ccccc21`: the Potency result was “inactive”.

The values above are taken from PubChem BioAssay (Tox21).
